The panel holds about 83,000 compounds, 20% with a hit somewhere; the sample as a whole holds those more often.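 In brief: 96-well plates, 48 h treatment, single concentration, percent growth endpoint.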 Values without a mark were called inactive. The source made the active and inactive calls. Rule for the calls: active = growth percent below 10; inactive = the rest.
Experiments:
Assay in all cases: NCI-60 one-dose screen, 48 h (100 = growth as untreated, 0 = no growth, -100 = all killed)
Conditions in all cases: 10 µM unless noted
[1] = test system: NCI-H23 lung
[2] = test system: NCI-H226 lung
[3] = test system: NCI-H322M lung
[4] = test system: HOP-62 NSCLC
[5] = test system: NCI-H460 lung
[6] = test system: HOP-92 NSCLC
[7] = test system: NCI-H522 lung
[8] = test system: A549/ATCC NSCLC
[9] = test system: 786-0 renal
[10] = test system: COLO 205 colon
[11] = test system: DU-145 prostate
[12] = test system: K-562 leukemia
[13] = test system: MALME-3M melanoma
[14] = test system: MDA-MB-231 breast
[15] = test system: RXF 393 renal
[16] = test system: SF-268 CNS
[17] = test system: SF-295 CNS
[18] = test system: UACC-257 melanoma
[19] = test system: M14 melanoma

Compound	growth [1]	growth [2]	growth [3]	growth [4]	growth [5]	growth [6]	growth [7]	growth [8]	growth [9]	growth [10]	growth [11]	growth [12]	growth [13]	growth [14]	growth [15]	growth [16]	growth [17]	growth [18]	growth [19]
CCN(CC)C12CCCCC1(C)C(C#N)(C#N)C(C#N)=C(N)O2 (stereo not drawn)	101%	95.6%	91.3%	98.8%	114%	83.8%	105%	106%	108%	140%	107%	95.5%	92.3%	108%	144%	99.6%	98%	114%	102%
COc1cc2nc3cc([N+](=O)[O-])ccc3c(NCCCNCC(C)(C)O)c2cc1OC	-47.4% (active)	-37.6% (active)	-24.8% (active)	-53.3% (active)	-48.5% (active)	-53.9% (active)	-56.7% (active)	-30.9% (active)	-61.6% (active)	-81.2% (active)	-34.3% (active)	0.851% (active)	-81.8% (active)	-62.5% (active)	-81.9% (active)	-57.4% (active)	-41.2% (active)	-64.2% (active)	-77.3% (active)
NCc1cn2cc(Cl)sc2n1	107%	101%	90.3%	112%	103%	101%	95.5%	92.9%	106%	114%	114%	95%	103%	112%	98.9%	111%	102%	105%	108%
CCCCCCCCSC1=CC(=O)C(OC)=C(OC)C1=O	26.6%	80.9%	89.4%	91.3%	45.9%	-31.3% (active)	-97.8% (active)	57.2%	61.9%	37.1%	68.5%	3.59% (active)	-53.4% (active)	24.2%	-69.7% (active)	43.6%	74.1%	-35.3% (active)	26.6%
COc1ccc2nc3cc(Cl)ccc3c(NCCNCC(O)CO)c2c1 (stereo not drawn)	23.6%	43.1%	20.6%	31.5%	0.301% (active)	13.1%	3.19% (active)	14.6%	29.3%	0.893% (active)	31.6%	10.8%	28.7%	20%	9.56% (active)	28.8%	45.6%	32.5%	28%
O=C(/C=C/c1ccc(Cl)cc1)/C=C/c1cc2ccccc2[nH]c1=O	68%	93.5%	105%	39.4%	94.4%	92.5%	46.4%	46.5%	88.5%	40.8%	79.3%	10.1%	14.3%	63.8%	38.3%	45.2%	102%	88.9%	60.3%
O=c1[nH]c(-c2ccccn2)nc2sc3c(c12)CCCCC3	56.9%	68.8%	48.5%	37.8%	18.8%	68.6%	20.8%	31.7%	60.4%	28%	48.8%	21.4%	75.3%	52.4%	70.4%	47.6%	33.1%	73.4%	43.3%
